Assay results reported in PubChem BioAssay (NCI).
The panel holds about 83,000 compounds, 20% with a hit somewhere; the sample as a whole holds those more often.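 Percent growth is the endpoint: 0 to 100 indicates growth inhibition (40 means 60% inhibition), 0 means no net growth, and negative values indicate cell death.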 The source made the active and inactive calls. The calls were made as follows: active = growth percent below 10; inactive = the rest.

Legend:
Assay in all cases: NCI-60 one-dose screen, 48 h (100 = growth as untreated, 0 = no growth, -100 = all killed)
Settings in all cases: 10 µM unless noted
HCT-15 colon = test system: HCT-15 colon
HT29 colon = test system: HT29 colon
SNB-75 CNS = test system: SNB-75 CNS
SNB-19 CNS = test system: SNB-19 CNS
U251 CNS = test system: U251 CNS
PC-3 prostate = test system: PC-3 prostate
SK-MEL-5 melanoma = test system: SK-MEL-5 melanoma
UACC-62 melanoma = test system: UACC-62 melanoma
LOX IMVI melanoma = test system: LOX IMVI melanoma
SK-MEL-28 melanoma = test system: SK-MEL-28 melanoma
SK-MEL-2 melanoma = test system: SK-MEL-2 melanoma
EKVX NSCLC = test system: EKVX NSCLC
SN12C renal = test system: SN12C renal
UO-31 renal = test system: UO-31 renal
TK-10 renal = test system: TK-10 renal
ACHN renal = test system: ACHN renal
CAKI-1 renal = test system: CAKI-1 renal
CCRF-CEM leukemia = test system: CCRF-CEM leukemia
MOLT-4 leukemia = test system: MOLT-4 leukemia
A498 renal = test system: A498 renal

Measured: growth

NC(=O)c1cccc(-c2ccccc2N2CCCCC2)c1
inactive: HCT-15 colon 101% | HT29 colon 95.2% | SNB-75 CNS 99.7% | SNB-19 CNS 93% | U251 CNS 98.3% | PC-3 prostate 83.9% | SK-MEL-5 melanoma 100% | UACC-62 melanoma 85% | LOX IMVI melanoma 98.5% | SK-MEL-28 melanoma 98.6% | SK-MEL-2 melanoma 103% | EKVX NSCLC 97.2% | SN12C renal 93.6% | UO-31 renal 82.4% | TK-10 renal 103% | ACHN renal 95.3% | CAKI-1 renal 83% | CCRF-CEM leukemia 89.7% | MOLT-4 leukemia 91.1%

Nc1c(Cl)cc([N+](=O)[O-])cc1Br
inactive: HCT-15 colon 103% | HT29 colon 103% | SNB-75 CNS 108% | SNB-19 CNS 116% | U251 CNS 101% | PC-3 prostate 96.1% | SK-MEL-5 melanoma 98.9% | UACC-62 melanoma 102% | LOX IMVI melanoma 104% | SK-MEL-28 melanoma 110% | SK-MEL-2 melanoma 121% | EKVX NSCLC 89.1% | SN12C renal 97% | UO-31 renal 90% | TK-10 renal 115% | ACHN renal 112% | CAKI-1 renal 85.4% | CCRF-CEM leukemia 104% | MOLT-4 leukemia 105%

C=CCn1c(SCC(=O)Nc2ccc(C(=O)/C=C/c3cc(OC)c(OC)c(OC)c3)cc2)nnc1-c1cc(-c2ccc(S(C)(=O)=O)cc2)nc2ccccc12
inactive: HCT-15 colon 69.7% | HT29 colon 81.3% | SNB-75 CNS 55.7% | SNB-19 CNS 74.1% | U251 CNS 88.3% | PC-3 prostate 88.8% | SK-MEL-5 melanoma 82.7% | UACC-62 melanoma 75.5% | LOX IMVI melanoma 67% | SK-MEL-28 melanoma 108% | SK-MEL-2 melanoma 103% | EKVX NSCLC 90.9% | SN12C renal 88.5% | UO-31 renal 78.4% | TK-10 renal 159% | ACHN renal 91.9% | CAKI-1 renal 77.3% | CCRF-CEM leukemia 35% | MOLT-4 leukemia 56.3%

CCN(CCNc1cc(OC)cc2cccnc12)CCc1ccccc1
inactive: HCT-15 colon 73.1% | HT29 colon 70% | SNB-75 CNS 83.7% | SNB-19 CNS 98.1% | U251 CNS 101% | PC-3 prostate 87.5% | SK-MEL-5 melanoma 95.3% | UACC-62 melanoma 99.8% | LOX IMVI melanoma 86.5% | SK-MEL-28 melanoma 102% | SK-MEL-2 melanoma 101% | EKVX NSCLC 91.2% | SN12C renal 91.3% | UO-31 renal 70.8% | TK-10 renal 101% | ACHN renal 84.1% | CAKI-1 renal 84.7% | CCRF-CEM leukemia 73.7%

CCCN=C(N)c1ccc(NC(=O)c2ccc(C(=O)Nc3ccc(C(N)=NCCC)cc3)cc2)cc1
inactive: HCT-15 colon 99.7% | HT29 colon 102% | SNB-75 CNS 78.1% | SNB-19 CNS 105% | U251 CNS 107% | PC-3 prostate 90.8% | SK-MEL-5 melanoma 27.2% | UACC-62 melanoma 90.2% | LOX IMVI melanoma 108% | SK-MEL-28 melanoma 110% | SK-MEL-2 melanoma 97.2% | EKVX NSCLC 96.1% | SN12C renal 93.1% | UO-31 renal 79.8% | TK-10 renal 99% | ACHN renal 91.8% | CAKI-1 renal 95% | CCRF-CEM leukemia 108% | MOLT-4 leukemia 78.2%

CC(C)(C)OC(=O)N1C/C(=C\c2ccoc2)C(=O)/C(=C/c2ccoc2)C1
inactive: HCT-15 colon 99.6% | HT29 colon 98% | SNB-75 CNS 77% | SNB-19 CNS 96.5% | U251 CNS 88.2% | PC-3 prostate 89.5% | SK-MEL-5 melanoma 99.8% | UACC-62 melanoma 88.3% | LOX IMVI melanoma 90.7% | SK-MEL-28 melanoma 102% | SK-MEL-2 melanoma 96.4% | EKVX NSCLC 102% | SN12C renal 97.8% | UO-31 renal 74.2% | TK-10 renal 94.8% | ACHN renal 99.6% | CAKI-1 renal 82.5% | CCRF-CEM leukemia 16.5% | MOLT-4 leukemia 76.1%

c1ccc2c(-c3c4ccsc4cc4[nH]c5ccccc5c34)c[nH]c2c1
inactive: HCT-15 colon 24.7% | SNB-75 CNS 20.3% | SNB-19 CNS 48.5% | U251 CNS 38.7% | PC-3 prostate 36.1% | SK-MEL-5 melanoma 31.9% | UACC-62 melanoma 44.8% | LOX IMVI melanoma 26.9% | SK-MEL-28 melanoma 48.9% | SK-MEL-2 melanoma 23.9% | EKVX NSCLC 53.3% | SN12C renal 50.1% | UO-31 renal 40.1% | TK-10 renal 76% | ACHN renal 43.3% | CAKI-1 renal 34.5% | CCRF-CEM leukemia 19.8% | MOLT-4 leukemia 32.2%
active: HT29 colon 8.87%

Nc1c(C(=O)Nc2ccc(Cl)cc2)cc(-c2nc3ccccc3s2)c(=O)n1NS(=O)(=O)c1ccc(Cl)cc1
inactive: HCT-15 colon 96.7% | HT29 colon 104% | SNB-75 CNS 84.1% | SNB-19 CNS 99.8% | U251 CNS 104% | PC-3 prostate 104% | SK-MEL-5 melanoma 96.4% | UACC-62 melanoma 89.8% | LOX IMVI melanoma 99.3% | SK-MEL-28 melanoma 109% | SK-MEL-2 melanoma 102% | EKVX NSCLC 85.8% | SN12C renal 95% | UO-31 renal 85.9% | TK-10 renal 147% | ACHN renal 103% | CAKI-1 renal 86.4% | CCRF-CEM leukemia 97.6% | MOLT-4 leukemia 91.5%

C=C1C(=O)O[C@H]2[C@H]1CC/C(CNC(=O)/C=C/c1ccccc1F)=C\CC[C@@]1(C)O[C@@H]21
inactive: SNB-75 CNS 94.1% | SNB-19 CNS 56.4% | U251 CNS 52.5% | PC-3 prostate 37.3% | SK-MEL-5 melanoma 66.1% | SK-MEL-2 melanoma 54.7%
active: HCT-15 colon -63.4% | HT29 colon -17.2% | UACC-62 melanoma -5.46% | LOX IMVI melanoma -25% | SK-MEL-28 melanoma -33.9% | EKVX NSCLC -18.9% | SN12C renal 8.82% | UO-31 renal -95.9% | TK-10 renal -29% | ACHN renal -65.6% | CAKI-1 renal -84.4% | CCRF-CEM leukemia -0.259% | MOLT-4 leukemia -12%

O=C(c1ccccc1)N1N=C(c2ccc(-n3ccc(C(F)(F)F)n3)cc2)CC1c1ccc[nH]1 (configuration not stated)
inactive: HCT-15 colon 70.6% | HT29 colon 87.1% | SNB-75 CNS 80.6% | SNB-19 CNS 92.7% | U251 CNS 86% | PC-3 prostate 83.3% | SK-MEL-5 melanoma 101% | UACC-62 melanoma 89.6% | LOX IMVI melanoma 80% | SK-MEL-28 melanoma 92.2% | SK-MEL-2 melanoma 97.7% | EKVX NSCLC 88.9% | SN12C renal 98.1% | UO-31 renal 77.8% | TK-10 renal 80.8% | ACHN renal 90.6% | CAKI-1 renal 84.1% | CCRF-CEM leukemia 85.6% | MOLT-4 leukemia 75.8%

C=C(C)[C@@H]1CC[C@]2(C(=O)NCC(=O)OC)CC[C@]3(C)[C@H](CC[C@@H]4[C@@]5(C)Cc6c([nH]c7ccccc67)C(C)(C)[C@@H]5CC[C@]43C)[C@@H]12
inactive: HCT-15 colon 81.9% | HT29 colon 60.8% | SNB-75 CNS 114% | SNB-19 CNS 82.5% | U251 CNS 58.9% | PC-3 prostate 49.1% | SK-MEL-5 melanoma 81.7% | UACC-62 melanoma 76.6% | LOX IMVI melanoma 70.7% | SK-MEL-28 melanoma 95% | SK-MEL-2 melanoma 78.2% | EKVX NSCLC 71.5% | SN12C renal 70.9% | UO-31 renal 65.1% | TK-10 renal 89.3% | ACHN renal 60.5% | CAKI-1 renal 58.6% | CCRF-CEM leukemia 57.2% | MOLT-4 leukemia 40.9%

COc1ccc(-c2nc(N/N=C/c3cccc(O)c3)nc(N3CCOCC3)c2C#N)cc1
inactive: HCT-15 colon 46.9% | HT29 colon 72.6% | SNB-75 CNS 23.6% | SNB-19 CNS 85.9% | U251 CNS 58.9% | PC-3 prostate 56.5% | SK-MEL-5 melanoma 80.1% | UACC-62 melanoma 90.1% | LOX IMVI melanoma 79.6% | SK-MEL-28 melanoma 33.9% | SK-MEL-2 melanoma 85.6% | EKVX NSCLC 88.7% | SN12C renal 78.3% | UO-31 renal 34.4% | TK-10 renal 88.4% | ACHN renal 57.8% | CAKI-1 renal 77% | CCRF-CEM leukemia 26.3% | MOLT-4 leukemia 39.8%

O=C1Nc2c(ccc(Cl)c2Cl)/C1=C/c1ccccn1
active: CAKI-1 renal -1.32%
inactive: HCT-15 colon 70.9% | HT29 colon 78.5% | SNB-75 CNS 84.6% | SNB-19 CNS 84.5% | U251 CNS 85% | PC-3 prostate 75.2% | SK-MEL-5 melanoma 83.1% | UACC-62 melanoma 70.5% | LOX IMVI melanoma 43.9% | SK-MEL-28 melanoma 105% | SK-MEL-2 melanoma 104% | EKVX NSCLC 62.3% | SN12C renal 97% | UO-31 renal 73.3% | TK-10 renal 120% | ACHN renal 72.6% | CCRF-CEM leukemia 23.2%

COc1ccc(C(O)c2cc3c(N)c(C(=O)Nc4ccc(Br)cc4)sc3nc2C)cc1 (configuration not stated)
active: HT29 colon -34.2% | SNB-75 CNS -10.8% | CCRF-CEM leukemia 6.36%
inactive: HCT-15 colon 18.2% | SNB-19 CNS 36.1% | U251 CNS 17.2% | PC-3 prostate 18.2% | SK-MEL-5 melanoma 16.4% | UACC-62 melanoma 26.1% | LOX IMVI melanoma 33.4% | SK-MEL-28 melanoma 60% | SK-MEL-2 melanoma 33.7% | EKVX NSCLC 32% | SN12C renal 36% | UO-31 renal 43% | TK-10 renal 39.5% | ACHN renal 37.8% | CAKI-1 renal 32.5% | MOLT-4 leukemia 17.5%

COc1ccc(/C=C(/c2ccccc2)[N+](=O)[O-])cc1
active: HCT-15 colon -35% | HT29 colon -26.7% | SNB-75 CNS -85.5% | SNB-19 CNS -19% | U251 CNS -95.4% | PC-3 prostate -56.7% | SK-MEL-5 melanoma -91.5% | UACC-62 melanoma -17.6% | LOX IMVI melanoma -89.6% | SK-MEL-28 melanoma -17.7% | SK-MEL-2 melanoma -49.7% | EKVX NSCLC -29.6% | SN12C renal -38.4% | UO-31 renal -100% | TK-10 renal -83.2% | ACHN renal -97.4% | CAKI-1 renal -88.3% | MOLT-4 leukemia -15.5%
inactive: A498 renal 10%

CC(=O)OCCCCCNc1ccccc1
inactive: HCT-15 colon 107% | HT29 colon 99.2% | SNB-75 CNS 103% | SNB-19 CNS 107% | U251 CNS 100% | PC-3 prostate 100% | SK-MEL-5 melanoma 106% | UACC-62 melanoma 106% | LOX IMVI melanoma 100% | SK-MEL-28 melanoma 106% | SK-MEL-2 melanoma 102% | EKVX NSCLC 104% | SN12C renal 103% | UO-31 renal 88.1% | TK-10 renal 107% | ACHN renal 101% | CAKI-1 renal 95.7% | CCRF-CEM leukemia 103% | MOLT-4 leukemia 91.3%
